# JMJD2A Tudor = qHTS Assay for Inhibitors of JMJD2A-Tudor Domain. AlphaScreen JMJD2A-Tudor / H3K4me3 peptide binding. Lysine-specific demethylase 4A (Homo sapiens), O75164. Potency, µM (titrated, usually from 114 µM), inactives show at the highest dose activity change, negative = inhibition, most hits filed as inhibitors. actives 4.4% (n = 390,000); note: % is set by controls: 0 for no effect and ±100 for the full control effect; nearly all actives have a fitted effect of over 50% in size
# GLS inh = qHTS for Inhibitors of Glutaminase (GLS); Glutaminase kidney isoform, mitochondrial (Homo sapiens), O94925; GLS enzymatic activity, qHTS titration; Potency, µM (doses to about 45.5 µM), for inactives: top-dose activity change, negative = inhibition, actives largely listed as inhibitors; actives 0.21% (n = 410,000); AID 624170, 2012; note: % is set by controls: 0 for no effect and ±100 for the full control effect
# Target sequence (O94925 whole entry, looked up, canonical isoform): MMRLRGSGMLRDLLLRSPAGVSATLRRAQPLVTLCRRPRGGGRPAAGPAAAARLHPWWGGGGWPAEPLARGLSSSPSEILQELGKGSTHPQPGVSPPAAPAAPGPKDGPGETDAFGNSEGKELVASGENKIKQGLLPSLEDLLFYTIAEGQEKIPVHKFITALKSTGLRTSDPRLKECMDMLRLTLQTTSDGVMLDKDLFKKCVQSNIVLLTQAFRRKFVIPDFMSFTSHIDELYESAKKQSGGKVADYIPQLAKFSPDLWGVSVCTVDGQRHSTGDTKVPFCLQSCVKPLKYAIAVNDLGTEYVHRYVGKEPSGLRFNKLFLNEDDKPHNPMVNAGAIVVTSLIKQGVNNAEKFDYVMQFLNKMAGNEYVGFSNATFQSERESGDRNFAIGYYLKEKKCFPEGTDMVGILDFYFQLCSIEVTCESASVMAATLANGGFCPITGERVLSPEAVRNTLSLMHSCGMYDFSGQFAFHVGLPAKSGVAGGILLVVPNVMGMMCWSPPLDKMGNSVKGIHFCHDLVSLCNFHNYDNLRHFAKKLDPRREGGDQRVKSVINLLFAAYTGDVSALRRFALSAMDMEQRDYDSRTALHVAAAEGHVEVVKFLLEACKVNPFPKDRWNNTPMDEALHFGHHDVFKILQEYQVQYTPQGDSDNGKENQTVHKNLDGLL
#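 Enzyme dispensed in phosphate buffer (45 mM, pH 8.2, 0.02% Tween-20), compounds pinned in, then 1 mM L-glutamine solution and the glutamate oxidase–HRP–Amplex Red mix added; fluorescence read immediately and again after 30 min at room temperature.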
# BAZ2B block = qHTS Assay for Inhibitors of BAZ2B; AlphaScreen BAZ2B-H3K14Ac peptide displacement; actives 4.4% (n = 360,000); Potency, µM (titrated, usually from 114 µM), inactives show top-dose activity change, negative = inhibition, hits mostly inhibitors; note: % is set by controls: 0 for no effect and ±100 for the full control effect; nearly all actives have a fitted effect of over 60% in size
#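 BAZ2B 50 nM plus b-H3(5-23)K14Ac 50 nM, PBS pH 7.4/0.01% Tween-20, 30 min RT; compound added (max 110 uM), 30 min RT; streptavidin donor/Ni-chelate acceptor beads 10 ug/mL final, 20 min dark; AlphaScreen read.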
# G9a block = qHTS Assay for Inhibitors of Histone Lysine Methyltransferase G9a; Histone-lysine N-methyltransferase EHMT2 (Homo sapiens), Q96KQ7; G9a H3K9 monomethylation, AlphaScreen, 2 h; Potency, µM (series often up to 102 µM), for the others: at the top dose activity, negative = inhibition, hits mostly inhibitors; actives 8.8% (n = 350,000); AID 504332, 2011; note: % is set by controls: 0 for no effect and ±100 for the full control effect; nearly all actives have a fitted effect of over 75% in size
#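 AlphaScreen read-out: biotin-H3K9 peptide (500 nM) methylation by 20 nM enzyme with 20 uM SAM, 2 h at room temperature after 15 min compound preincubation; anti-monomethyl H3K9 antibody plus donor/acceptor beads, 10 min dark.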
# HP1b chromo inh = HTS for Inhibitors of HP1-beta Chromodomain Interactions with Methylated Histone Tails; Chromobox protein homolog 1 (Homo sapiens), P83916; AlphaScreen HP1-beta / biotin-H3K9me3 peptide binding; Potency, µM (top dose mostly 114 µM), without a hit: top-dose activity change, negative = inhibition, most hits filed as inhibitors; actives 0.56% (n = 390,000); note: nearly all actives have a fitted effect of over 70% in size
#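 AlphaScreen: HP1-beta (50 nM) preformed 30 min with biotin-H3(1-18)K9me3 peptide (50 nM) in PBS pH 7.4, 0.01% Tween-20. Compound added for 30 min at RT, then streptavidin donor/nickel chelate acceptor beads (10 ug/mL) for 30 min.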
# The depositor's hits bear a star; ? = inconclusive; / = no result given; [ ] = remark or other dose. Rows were chosen to be rich in hits. Some 10% of all compounds tested hit in one or more screens of this group. Calls come from the whole dose curve; as a rule, active = well fitted curve in the direction sought with a large enough effect; inconclusive = small, poorly fitted or top-dose-only effect, or another doubt; inactive = no such curve, though single readings can be large; an effect the other way counts as inactive or inconclusive. Potency is the fitted concentration of half-maximal effect.
SMILES,JMJD2A Tudor,GLS inh,BAZ2B block,G9a block,HP1b chromo inh
COc1ccc(N2CCN(C(CNS(=O)(=O)c3c(C)cc(C)cc3C)c3ccco3)CC2)cc1 (stereo not given),22.4µM*,12.0%,31.6µM*,7.08µM*,-21.8%
CCn1c(COc2cccc(OC)c2)nnc1SCC(=O)NCC1CCCO1 (stereo not given),-7.4%,6.3%,-7.8%,-0.2%,10.4%
O=c1c(/C=N/N2CCOCC2)c(C(F)(F)F)[nH]n1-c1ccccc1,-21.0%,30.3%,-34.6%,39.8µM*,-0.4%
CCN1CCN(c2ccc(S(=O)(=O)N3CCCCC3)cc2NC(=O)c2ccc(OC(F)F)cc2)CC1,-18.2%,-1.2%,-2.9%,14.1µM*,-3.5%
N=c1c(C(=O)NCCc2ccccc2)cc2c(=O)n3ccccc3nc2n1CC1CCCO1 (stereo not given),-1.5%,-12.8%,5.7%,64.8%,52.1%
Cc1cccc(-n2c(-c3csc(C)c3)n[nH]c2=S)c1,11.2µM*,?,-33.1%,0.316µM*,?
COc1ccc(-c2cc(=O)n(-c3nc4ccccc4[nH]3)[nH]2)cc1,?,31.4%,28.2µM*,79.4µM*,14.5%
CCOc1cc(-c2nc(C)c(C(C)=O)n2O)ccc1OCC(=O)Nc1cccc(C)c1,-27.8%,3.5%,-16.3%,50.1µM*,7.5%
CC(NCCOCCOc1ccccc1)c1ccccc1 (stereo not given),12.7%,-3.5%,-0.1%,9.0%[59 µM],32.0%
COC(=O)c1ccc(COc2ccccc2/C=C/C(=O)c2ccc(OCC(=O)O)cc2)cc1,-23.4%,?,?,50.1µM*,-3.0%
COc1ccc(CNc2nc(-c3ccco3)nn2C(=O)c2ccccc2C)cc1,-20.1%,-1.8%,-11.5%,?,-4.9%
O=C(O)c1ccc(-n2cccc2/C=N\NC(=O)c2cc3cc(Br)ccc3o2)cc1,22.4µM*,13.8%,7.94µM*,14.1µM*,44.7µM*
Cc1nn(-c2ccccc2)c(N2CCCC2)c1/C=N/Nc1ccc(S(N)(=O)=O)cc1[N+](=O)[O-],7.08µM*,11.5%,10µM*,10µM*,39.8µM*
COc1ccc(-c2n[nH]c(=S)nc2-c2ccc(OC)cc2)cc1,-33.5%,-1.9%,?,?,13.3%
Cc1ccc(C(=O)Nc2ccccc2C(=O)NC(C(=O)O)C(C)C)cc1 (stereo not given),-9.4%,-1.1%,4.0%,6.4%[59 µM],33.5%
COc1ccc(CN(C(=O)c2ccc(-c3ccccc3)[nH]2)C(C(=O)NCC2CCCO2)c2ccc(C)o2)cc1 (stereo not given),?,10.7%,44.7µM*,-10.7%[0.501 µM],-17.6%
CC1CN(C(=O)COc2coc(CN3CCc4ccccc4C3)cc2=O)CC(C)O1 (stereo not given),-0.7%,?,-3.9%,44.7µM*,38.2%
COc1ccc(Br)cc1CNc1ccccc1,17.8µM*,4.0%,50.1µM*,22.4µM*,?
Cc1ccccc1NC(=O)c1ccc2[nH]c(C)c(C)c2c1,-35.4%,2.9%,-32.6%,-7.5%[59 µM],-4.3%
Cc1ccc(S(=O)(=O)c2c(C)nn(C(C)(C)C)c2OC(=O)C(C)C)cc1,28.4%,-0.3%,10.1%,-11.3%,66.6%
CC(C)CCN1CCN(Cc2ccsc2)CC1CCO (stereo not given),9.2%,0.4%,-2.8%,7.1%,17.4%
COc1ccc2oc(=O)c(C(=O)N3CCN(C(=O)c4ccccc4)CC3)cc2c1,-6.4%,-2.4%,2.8%,-0.4%,21.6%
O=C(O)c1ccc(N/N=C/C=C/c2ccccc2)cc1,-31.4%,21.8%,?,70.8µM*,7.4%
Cc1ccc(/C=N/N(C)C2=NS(=O)(=O)c3ccccc32)o1,/,/,22.3%,39.8µM*,/
CC(C)C(=O)NC(CC(=O)O)c1ccccc1 (stereo not given),4.1%,13.8%,1.9%,-3.0%,25.1%
SMILES,JMJD2A Tudor,GLS inh,BAZ2B block,G9a block,HP1b chromo inh
COC(=O)c1ccc(COc2ccccc2/C=N/Nc2cccc(C(=O)O)c2)cc1,-9.6%,?,-37.4%,25.1µM*,33.0%
Cc1ccc(N2CC(NC(=O)C(=O)c3c(C)[nH]c4ccccc34)CC2=O)cc1 (stereo not given),-11.7%,-3.4%,10.2%,-6.0%,11.1%
CC(NCC1(N2CCOCC2)CCCCC1)C(=O)Nc1ccc(Cl)cc1Cl (stereo not given),-14.8%,8.6%,50.1µM*,31.6µM*,2.3%
CC(C)NC(=S)NC(=O)c1ccc(-c2ccccc2)cc1,-32.7%,-1.0%,-30.5%,39.8µM*,-5.9%
CC(C(=O)N(C)Cc1ccccc1)N1CCN(C/C=C/c2ccccc2)CC1 (stereo not given),1.58µM*,12.0%,35.5µM*,20µM*,?
CCOc1ccc(-n2c(N)c(C(=O)N3CCN(C)CC3)sc2=S)cc1,-29.1%,16.4%,-34.6%,44.7µM*,22.1%
Cc1nn(CC(=O)Nc2ccc3c(c2)OCO3)c(C)c1Cl,1.6%,-6.1%,-13.8%,70.8µM*,45.1%
COc1ccc(NCc2ccc(OC)c(Cn3ccnc3)c2)c(OC)c1,39.8µM*,?,50.1µM*,11.2µM*,?
CCC(C)Sc1nc2c(c(=O)[nH]c(=O)n2C)n1CCc1ccccc1 (stereo not given),5.9%,0.5%,8.7%,-12.0%[59 µM],14.8%
O=C(Cn1nnc(-c2ccccc2)n1)OCc1csc(-c2ccccc2)n1,-23.2%,6.1%,31.0%,11.9%,3.0%
CCSC1=N/C(=C\c2ccc(C(=O)O)cc2)C(=O)S1,-35.5%,19.5%,?,?,0.7%
COc1ccc(Cl)cc1NC(=O)c1cc(S(=O)(=O)N2CCCC2)cn1C,-25.2%,-0.4%,4.5%,/,13.7%
COc1cccc(Nc2nc(-c3sc(NC(=O)c4ccccc4)nc3C)cs2)c1,79.4µM*,-2.9%,?,50.1µM*,?
Cc1ccccc1-n1c(Cn2c(=O)sc3ccccc32)nnc1SCC(=O)N1CCOCC1,-31.7%,3.9%,5.6%,-14.8%,12.2%
COc1cccc(C2C(C(=O)c3cccs3)=C(O)C(=O)N2CCN2CCOCC2)c1 (stereo not given),-7.0%,-3.7%,-12.9%,15.6%,90.4%
CN(C(=O)CSc1ccccc1C(=O)O)C1CCCCC1,-11.7%,3.4%,-10.6%,-19.8%,40.0%
CCOC(=O)CSc1nc2ccccc2c(=O)n1Cc1ccco1,-30.4%,-3.3%,5.1%,3.8%[59 µM],20.1%
O=C1OCCN/C1=C\C(=O)c1ccc(Cl)cc1,?,29.7%,-25.4%,56.2µM*,-9.7%
Cn1cccc1/C=N\NC(=O)C1COc2ccccc2O1 (stereo not given),-5.8%,30.6%,?,-15.9%,41.0%
CC(=O)Nc1ccc(NS(=O)(=O)c2cn(C)c(=O)n(C)c2=O)cc1,-9.0%,17.2%,10.6%,6.2%,27.4%
CN(Cc1ccccc1)S(=O)(=O)c1ccc(NC(=S)NC(=O)C2CCCCC2)cc1,-10.5%,0.8%,-26.6%,-4.5%[59 µM],29.4%
CC1Cc2cc(/C(O)=C3/C(=O)C(=O)N(CCCn4ccnc4)C3c3cccnc3)ccc2O1 (stereo not given),14.1µM*,2.3%,?,50.1µM*,7.9%
CC(C)CCN1CCN(Cc2ccc3nsnc3c2)CC1CCO (stereo not given),-21.5%,4.2%,3.5%,8.6%,27.5%

# From PubChem BioAssay
